Test results from PubChem BioAssay.
Calls of active or inactive are those of the source.

What was measured:
[1] = system: Plasmodium falciparum Sir2 (PF13_0152, Sir2A); experiment: pfSir2 binders on small-molecule microarrays, primary screen, biochemical, small-molecule microarray, 635 nm fluorescence (AID 1098); settings: small-molecule microarray binding, fluorescence 635 nm; higher = more signal;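 note: score merges spot fluorescence intensity with its signal-to-noise ratio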
[2] = small-molecule microarray binders of probe aDKK1, primary screen, biochemical, biotinylated probe, 635/667 nm fluorescence (AID 1099); settings: higher = more signal;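 note: score merges 667nm spot fluorescence with signal to noise across triplicate slides; reference of the scale not given here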
[3] = small-molecule microarray binders of probe aCHRDL2, primary screen, biochemical, biotinylated probe, 635/667 nm fluorescence (AID 1100); settings: higher = more signal
[4] = splicing luciferase reporter signal modulators, primary screen, spliceosome inhibition project, cell-based, HEK293, splice +/- reporter (AID 1101); settings: luminescence, 24 h, higher = more signal, called active from +8 up or from −8 down;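 note: HEK293 cells carrying a splicing-competent luciferase reporter gene; test concentration not given here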
[5] = biological target: Fibroblast growth factor 10 (Homo sapiens) (UniProt O15520); experiment: FGF10 binders on small-molecule microarrays, primary screen, biochemical, small-molecule microarray, 635 nm fluorescence (AID 1102); settings: FGF10 binding, fluorescence 635 nm, higher = more signal
Sequence of Fibroblast growth factor 10 (Homo sapiens) (O15520 whole entry, looked up): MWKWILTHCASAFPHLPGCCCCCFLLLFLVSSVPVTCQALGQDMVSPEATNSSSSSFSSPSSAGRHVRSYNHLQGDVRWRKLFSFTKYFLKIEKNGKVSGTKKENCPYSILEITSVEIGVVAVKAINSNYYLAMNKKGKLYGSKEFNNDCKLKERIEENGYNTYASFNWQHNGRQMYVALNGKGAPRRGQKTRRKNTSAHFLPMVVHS

[6] = system: glycogen synthase kinase-3 (GSK3A per assay name; protocol says GSK3B); experiment: GSK3 binders on small-molecule microarrays, primary screen, biochemical, small-molecule microarray, 635 nm fluorescence, GSK3A (AID 1103); settings: small-molecule microarray binding, fluorescence 635 nm; higher = more signal; note: the record names both GSK3A and GSK3B
[7] = biological target: Epidermal growth factor receptor (Homo sapiens) (UniProt P00533); experiment: EGFR binders on small-molecule microarrays, primary screen, biochemical, small-molecule microarray, 635 nm fluorescence (AID 1104); settings: EGFR binding, higher = more signal;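 note: score merges 667 nm emission intensity with spot signal to noise over triplicate slides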
Sequence of Epidermal growth factor receptor (Homo sapiens) (P00533 whole entry, looked up): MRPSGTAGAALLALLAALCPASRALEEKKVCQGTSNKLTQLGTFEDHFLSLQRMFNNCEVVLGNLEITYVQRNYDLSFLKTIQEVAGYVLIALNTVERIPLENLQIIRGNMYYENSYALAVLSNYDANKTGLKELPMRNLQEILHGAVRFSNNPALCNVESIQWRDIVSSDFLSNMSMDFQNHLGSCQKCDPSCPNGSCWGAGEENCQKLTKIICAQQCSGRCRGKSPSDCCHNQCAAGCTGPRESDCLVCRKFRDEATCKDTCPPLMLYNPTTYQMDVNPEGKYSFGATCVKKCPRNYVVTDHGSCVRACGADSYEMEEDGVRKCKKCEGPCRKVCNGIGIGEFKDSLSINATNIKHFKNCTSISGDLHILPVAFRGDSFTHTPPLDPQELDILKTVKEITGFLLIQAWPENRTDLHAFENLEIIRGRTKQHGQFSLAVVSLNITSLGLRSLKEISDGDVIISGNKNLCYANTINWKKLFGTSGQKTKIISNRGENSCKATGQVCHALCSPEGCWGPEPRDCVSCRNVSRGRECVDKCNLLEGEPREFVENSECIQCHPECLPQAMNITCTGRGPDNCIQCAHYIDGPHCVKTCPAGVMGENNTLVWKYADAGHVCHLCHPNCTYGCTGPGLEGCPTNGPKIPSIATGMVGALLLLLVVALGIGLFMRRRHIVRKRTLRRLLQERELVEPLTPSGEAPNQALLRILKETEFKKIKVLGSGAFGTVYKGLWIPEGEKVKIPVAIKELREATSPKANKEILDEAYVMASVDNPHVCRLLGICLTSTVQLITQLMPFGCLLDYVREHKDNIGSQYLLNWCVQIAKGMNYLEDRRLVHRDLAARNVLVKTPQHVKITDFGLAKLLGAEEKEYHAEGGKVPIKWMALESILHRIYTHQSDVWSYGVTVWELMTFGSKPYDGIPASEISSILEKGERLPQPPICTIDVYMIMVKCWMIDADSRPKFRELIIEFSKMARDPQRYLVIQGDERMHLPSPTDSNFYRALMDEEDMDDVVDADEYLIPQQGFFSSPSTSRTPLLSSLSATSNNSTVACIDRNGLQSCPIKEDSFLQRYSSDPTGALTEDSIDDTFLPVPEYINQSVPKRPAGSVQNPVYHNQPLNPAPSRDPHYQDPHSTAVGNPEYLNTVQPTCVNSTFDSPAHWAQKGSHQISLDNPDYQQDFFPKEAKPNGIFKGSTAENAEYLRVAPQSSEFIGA

[8] = biological target: Follistatin-related protein 3 (Homo sapiens) (UniProt O95633); experiment: FSTL3 binders on small-molecule microarrays, primary screen, biochemical, small-molecule microarray, 635 nm fluorescence (AID 1105); settings: FSTL3 binding, higher = more signal;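 note: score merges emission near 667 nm and signal to noise per printed spot across three slides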
Sequence of Follistatin-related protein 3 (Homo sapiens) (O95633 whole entry, looked up): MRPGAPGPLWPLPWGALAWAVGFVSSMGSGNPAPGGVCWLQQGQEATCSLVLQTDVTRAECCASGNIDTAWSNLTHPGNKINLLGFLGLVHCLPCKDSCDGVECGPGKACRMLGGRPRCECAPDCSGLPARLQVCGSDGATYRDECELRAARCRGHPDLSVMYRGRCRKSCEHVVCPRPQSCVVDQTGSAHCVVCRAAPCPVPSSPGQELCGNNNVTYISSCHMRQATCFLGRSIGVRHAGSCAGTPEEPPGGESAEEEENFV

[9] = biological target: Dickkopf-related protein 1 (Homo sapiens) (UniProt O94907); experiment: DKK1 binders on small-molecule microarrays, primary screen, biochemical, small-molecule microarray, 635 nm fluorescence scan (AID 1106); settings: DKK1 binding, higher = more signal;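 note: score merges emission near 667 nm with signal to noise over three replicate slides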
Sequence of Dickkopf-related protein 1 (Homo sapiens) (O94907 whole entry, looked up): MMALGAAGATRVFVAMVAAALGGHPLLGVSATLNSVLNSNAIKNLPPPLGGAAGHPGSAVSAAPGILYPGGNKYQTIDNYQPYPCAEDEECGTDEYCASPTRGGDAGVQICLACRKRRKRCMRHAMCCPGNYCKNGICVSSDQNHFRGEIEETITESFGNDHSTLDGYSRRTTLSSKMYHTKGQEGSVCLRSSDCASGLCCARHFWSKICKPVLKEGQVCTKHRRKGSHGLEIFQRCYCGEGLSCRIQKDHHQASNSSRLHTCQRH

[10] = system: Inhibin beta A chain (activin A); experiment: INHBA (activin A) binders on microarrays, primary screen, biochemical, small-molecule microarray, 635 nm fluorescence scan (AID 1107); settings: small-molecule microarray binding, higher = more signal;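 note: mouse activin A protein probed at 4.33 µg/mL on printed slides; score merges bound-protein fluorescence near 667 nm with spot signal-to-noise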

SMILES | composite z-score [1] | composite z-score [2] | composite z-score [3] | z-score [4] | composite z-score [5] | composite z-score [6] | composite z-score [7] | composite z-score [8] | composite z-score [9] | composite z-score [10]
C=CCOC(=O)[C@H]1[C@@H]2C(=O)O[C@@H](c3ccccc3)[C@@H](c3ccccc3)N2[C@@H](c2ccc(OCCOC(=O)[C@@H]3C[C@@H]4C(=O)N[C@@H](CCCCN(C)C)C(=O)N4[C@@H]3c3ccc(O)cc3)cc2)[C@]12C(=O)Nc1ccc(I)cc12 | 1.04 | 0.26 | -0.0178 | -0.433 (inactive) | 0.735 | 1.32 | 0.537 | 1.08 | 1.06 | -0.389
CCCCCC1=C2CNC(CCC)(C(=O)OC)C=C2C(C)C1=O (stereo not given) | 0.0288 | 0.719 | 0.952 | 2.6 (inactive) | 0.439 | -0.111 | -0.576 | -0.435 | -0.793 | 1.14
CCCCCN1CC=CC23O[C@@H]4/C=C\CCCOC(=O)C4[C@H]2C(=O)N(C(CO)C(C)C)[C@@H]3C1=O (stereo not given in full) | 1.24 | -0.248 | -0.0212 | -0.455 (inactive) | 0.0758 | -0.949 | -0.637 | -0.188 | -0.148 | 1.05
CCOC1=C2C(CN(S(=O)(=O)c3ccc(C)cc3)C2c2ccc(C)cc2)C2C(=O)N(c3ccccc3)C(=O)C2C1 (stereo not given) | 0.9 | 0.0373 | 0.267 | -0.113 (inactive) | 1.25 | 0.36 | 0.171 | 0.782 | 0.207 | 0.809
O=C1c2ccccc2[C@](Cc2ccccc2I)(C(=O)NC2CC2)[C@H](c2ccc(CO)cc2)N1Cc1ccccc1 | 0.701 | -0.145 | 0.693 | -0.0921 (inactive) | 0.409 | -0.0685 | -0.375 | -0.117 | -0.112 | 0.0183
[N-]=[N+]=NCc1ccccc1[C@@H]1OC(c2ccc(OCCCO)cc2)=N[C@]1(CCS(=O)(=O)c1ccccc1)C(=O)NCc1ccccc1 | 1.54 | 1.14 | 0.993 | -0.392 (inactive) | 1.25 | 1.26 | 0.274 | 0.869 | 0.494 | 1.07
COc1ccc(CCN2C(=O)[C@@]3(Cc4ccccc42)c2ccccc2C(=O)N(Cc2ccccc2C(F)(F)F)[C@H]3c2ccc(CO)cc2)cc1 | 0.516 | -0.19 | -0.537 | -0.856 (inactive) | 0.167 | 0.441 | 0.0283 | 0.425 | 0.622 | 0.717
O=C1OCC=C[C@H]2OC34C=CCN(c5ccc6ccccc6c5)C(=O)[C@H]3N(CCCCCCO)C(=O)[C@@H]4[C@@H]12 (stereo not given in full) | 1.66 | -0.117 | 0.817 | -0.076 (inactive) | -0.821 | -1.12 | -1.79 | -1.69 | -0.854 | 0.0633
